Inconclusive results are not listed. A number with no mark means an inactive call. The source made the active and inactive calls. Calls come from the whole dose curve.
molecular target: Atrial natriuretic peptide receptor 1 (Homo sapiens) (UniProt P16066); experiment: Natriuretic polypeptide receptor (hNpr1) antagonism - Pilot CMLD screen (AID 1347052); details: HEK293 hNpr1 GloSensor cGMP luminescence, ANP-stimulated; series mostly up to 9.22 µM; activity change, negative = inhibition: at the top concentration
Experimental: In order to identify small molecular compounds that inhibit the hNpr1 receptor we developed a high-throughput assay to measure inhibition of the guanylate cyclase activity of the receptor. cGMP production was measured using a circular permutated Firefly luciferase (FLuc) enzyme functionally linked to the cGMP binding domain of human phosphodiesterase 5 (GloSensor technology pGS-40F, (Fan, F. et al. 2008). The cGMP-sensor was expressed in human embryonic kidney 293 (HEK-293) cells and FLuc activity was measured after stimulation with hNrp agonist peptide. hNrp agonists activates the receptor's associated guanylyl cyclase (GC) domain producing cGMP which then binds to the GloSensor resulting in FLuc activation, the enzymatic activity of which can be measured as bioluminescence with addition of luciferin substrate.
This assay was initially piloted by testing with a small library of specialty compounds.
PROTOCOL TABLES (as described by Inglese J, Shamu CE and Guy RK. 2007)
SEQUENCE No. (e.g., 1, 2, 3, etc.); […] (e.g., Cells, Incubation, Reagent, etc.); VALUE and DESCRIPTION.
1. Cells. Seed 1500 HEK293 cGMP-sensor cells expressing hNpr1 per well in 4uL into Greiner 1536-well white/solid bottom high base, tissue culture-treated plates.
2. Incubation. Incubate plated cells at 37C in 5% CO2, 95% RH overnight.
3. Reagent. Add 1uL per well GloSensor reagent from Promega (2% final concentration) or CO2 independent media vehicle control to respective columns of Greiner 1536-well plates.
4. Incubation. Incubate plated cells at room temperature for 2 h, protect from light.
5. Compounds. Library compounds and A-71915 control added at 23 nL per well, transferred by Pin Tool.
6. Incubation. Incubate plated cells for 30 min. at room temperature, protect from light.
7. Detector. GloSensor baseline pre-read luminescence measured using CCD-based camera (Viewlux).
8. Compound. Add 1uL of hNppA peptide to 0.1 nM final concentration to stimulate hNpr1 or CO2 independent media as vehicle control.
9. Incubation. Incubate treated cells at room temperature for 20 min., protect from light.
10. Detector. GloSensor post-hNppA luminescence measured using CCD-based camera (Viewlux).
NOTES (numbers refer to Sequence numbers above)
1. HEK293 cells expressing hNpr1 and GIP/pGS-40F grown to 85-95% confluence (48-72 h) in T175 culture flasks (CO2 independent media supplemented with 10% FBS, 1% Pen/Strep antibiotics and 1 ug/mL puromycin). Trypsinize and harvest cells from T175 culture flasks and filter through 40 um cell strainer. Cells counted with Invitrogen Countess (30,000,000 - 50,000,000 cells/flask). Cells diluted to a final concentration of 375 cells/uL in CO2 independent media and a Millipore multidrop used to dispense 1500 cells per well (4uL/well) into 13 1536-well Greiner White/Solid bottom, high base tissue-culture treated (TC) plates and one Aurora 1536-well Black/Clear bottom, low base, TC plate (for visual inspection of cell health throughout the duration of the assay).
2. Cells incubated overnight at ambient temperature, 24 h. at 37C in 95% RH incubator protected from light, covered with metal lid with gas-exchange holes.
3. Prepare GloSensor Reagent (Promega): Reconstitute GloSensor luciferase substrate by adding 8.2mL Hepes buffer to 250mg substrate, mix well, protect from light and stored at -80C. Prepare a fresh 12% GloSensor solution in CO2 independent supplemented plating media (see above). Mix well and store at ambient temperature, protected from light. 1uL 12% GloSensor Luciferase Reagent added (2% final concentration) to respective columns of 13 x 1536-well Greiner plate with BioRaptr, 1uL CO2 independent plating media added to respective columns as vehicle control with BioRaptr.
4. Cells incubated for 2 h. at ambient temperature, protected from light with metal lid with gas-exchange holes.
5. A-71915 stock solution prepared (10 mM in DMSO). […]
% is set by controls: 0 for no effect and ±100 for the full control effect; potency is the fitted concentration of half-maximal effect.

Sequence of Atrial natriuretic peptide receptor 1 (Homo sapiens) (P16066 whole entry, looked up, the tested form may be a part): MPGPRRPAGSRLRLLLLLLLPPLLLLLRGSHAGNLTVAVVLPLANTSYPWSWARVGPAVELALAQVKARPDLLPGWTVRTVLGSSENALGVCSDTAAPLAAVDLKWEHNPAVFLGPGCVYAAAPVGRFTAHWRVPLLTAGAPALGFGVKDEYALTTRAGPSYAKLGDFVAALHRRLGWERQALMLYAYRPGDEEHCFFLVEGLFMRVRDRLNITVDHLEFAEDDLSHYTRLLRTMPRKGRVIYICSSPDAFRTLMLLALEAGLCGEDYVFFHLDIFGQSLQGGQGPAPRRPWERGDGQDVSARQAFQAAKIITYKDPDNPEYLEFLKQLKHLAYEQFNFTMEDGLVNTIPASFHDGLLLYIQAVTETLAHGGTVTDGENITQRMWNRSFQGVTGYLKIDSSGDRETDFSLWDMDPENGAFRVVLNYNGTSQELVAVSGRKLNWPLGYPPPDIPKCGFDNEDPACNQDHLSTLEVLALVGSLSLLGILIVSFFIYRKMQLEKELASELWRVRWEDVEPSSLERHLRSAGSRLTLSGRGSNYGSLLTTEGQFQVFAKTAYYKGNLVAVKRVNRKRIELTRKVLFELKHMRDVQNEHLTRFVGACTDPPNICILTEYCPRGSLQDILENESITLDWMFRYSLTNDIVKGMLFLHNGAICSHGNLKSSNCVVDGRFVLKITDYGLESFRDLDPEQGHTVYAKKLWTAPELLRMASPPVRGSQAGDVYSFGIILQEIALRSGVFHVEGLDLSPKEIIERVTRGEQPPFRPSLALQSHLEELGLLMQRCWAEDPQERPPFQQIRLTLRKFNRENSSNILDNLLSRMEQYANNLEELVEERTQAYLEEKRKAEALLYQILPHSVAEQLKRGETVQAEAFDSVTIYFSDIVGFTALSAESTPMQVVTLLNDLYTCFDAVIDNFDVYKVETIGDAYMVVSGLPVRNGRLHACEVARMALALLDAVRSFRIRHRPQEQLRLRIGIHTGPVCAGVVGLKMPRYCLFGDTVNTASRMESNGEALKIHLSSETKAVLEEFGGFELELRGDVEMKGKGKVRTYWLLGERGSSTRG

Row | SMILES | activity change, negative = inhibition [%] | Potency
1 | CCOC(=O)CN1C(=O)N[C@@H](CCc2ccccc2)[C@H](C(=O)OC)[C@H]1C | 0.209 | 
2 | C=CC[C@](C)(Nc1ccc(OC)cc1)C(=O)OCC | 7.66 | 
3 | CC(=O)OC[C@H]1O[C@H](CC=NO[C@H](C)c2cn([C@@H]3COC[C@@H]3O)nn2)C=C[C@@H]1OC(C)=O | 4.7 | 
4 | CC(=O)OC[C@H]1O[C@H](CCON=C(C)CCC(=O)OC[C@H]2O[C@H](C#Cc3ccccc3)C=C[C@H]2Oc2ccc(C)cc2)C=C[C@H]1OC(C)=O | -0.907 | 
5 | CCCCCCCC#Cc1ccccc1C=NS(=O)c1ccc(C)cc1 (stereo not given) | 0.183 | 
6 | COCCN1C(=O)N[C@@H](CCc2ccccc2)[C@H](C(C)=O)[C@H]1C | 5.89 | 
7 | COC1=C[C@H](C(=O)NCCNC(C)=O)[C@@]2(C)Cc3ccccc3[C@@H]2CC1=O | -5.11 | 
8 | CCOC(=O)CN1C(=O)C2(CC(C)=C[C@@H](C)O2)c2c(Br)cccc21 (stereo not given in full) | 4.47 | 
9 | CCCCC1=CC2=C(c3ccco3)C(=O)C(C)(OC(=O)c3ccc(OC)cc3)C(=O)C2=CN1Cc1ccco1 (stereo not given) | 1.4 | 
10 | CC(=O)OC[C@H]1O[C@@H](ON=C2C[C@@H](O)[C@@H](O)[C@@H]3[C@H]4C(=O)N(C5CCCCC5)C(=O)[C@@H]4CC[C@@H]23)[C@H](OC(C)=O)[C@@H](OC(C)=O)[C@H]1OC(C)=O | 3.87 | 
11 | COC(=O)c1ccc(CN2C(=O)[C@]3(OCCC=C[C@@H]3C)c3c(Br)cccc32)cc1 |  | inactive
12 | CCCCC#C[C@@H]1C=C[C@H](Oc2ccc(C(=O)OC)cc2)[C@@H](COC(=O)OCC)O1 | 1.53 | 
13 | COC(=O)CC=C[C@@H](C)[C@H](NC(=O)OC)c1ccccc1Br | -3.18 | 
14 | COC(=O)C1=C(C(=O)OC)[C@@H]2N(C)c3ccccc3[C@@]23CCC(=O)N(Cc2ccc4c(c2)OCO4)C3=N1 | 5.38 | 
15 | COc1ccc(-c2nc(-c3ccccc3)oc2Nc2c(C)cccc2C)cc1 | -1.09 | 
16 | COC(=O)c1c(C(=O)OC)c2c3cc(OC)c(OC)cc3ccn2c1C(=O)OC | 3.42 | 
17 | COc1ccc(C(=O)[C@]2(C)C=C(c3ccc(OC)cc3)[C@H](C)C2)cc1 | -1.47 | 
18 | CC(=O)C1=C(C)N(Cc2ccccc2)C(=O)NC1CCc1ccccc1 (stereo not given) | -2.34 | 
19 | C=CC(=O)N1C(=O)c2ccccc2S1(=O)=O |  | 2.99 µM (active)
20 | CCC(=O)OC1(C)C(=O)C=C2C=C(CCCC(=O)OC)OC=C2C1=O (stereo not given) | 9.98 | 

Row | SMILES | activity change, negative = inhibition [%] | Potency
21 | c1ccc(-c2nc(-c3ccccc3)c(NC3CCCCC3)o2)cc1 | -1.34 | 
22 | O=C1N[C@H](Cc2ccccc2)C(=O)N1Cc1cccc2ccccc12 | 4.77 | 
23 | COc1ccc2c(c1)O[C@H](c1ccc3c(c1)OCO3)[C@@H](OC(=O)Nc1ccc(C)c(Br)c1)C2=O | 1.67 | 
24 | COc1ccc(COC(=O)NN=C2C[C@@H](O)[C@@H](O)[C@@H]3[C@H]4C(=O)N(C5CCCCC5)C(=O)[C@@H]4CC[C@@H]23)cc1 | 6.01 | 
25 | COc1ccc(O[C@H]2C=C[C@@H](c3ccccc3)O[C@H]2COC(=O)CCC(C)=NOCC[C@@H]2C=C[C@H](OC(C)=O)[C@@H](COC(C)=O)O2)cc1 | -4.89 | 
26 | COC(=O)C1=C(C)N(Cc2ccco2)C(=O)NC1c1ccc(Br)cc1 (stereo not given) | -5.25 | 
27 | C=CCOCCC=C1c2ccccc2[C@@H](OC)[C@@H]1C | 5.65 | 
28 | COC1=C[C@H](C(=O)NCCNC(C)=O)[C@H](C)[C@@H](c2ccccc2)CC1=O | 10.6 | 
29 | C#CCCCON=C1C[C@@H](O)[C@H](O)[C@H]2[C@@H]3C(=O)N(Cc4ccc5c(c4)OCO5)C(=O)[C@@H]3CC[C@@H]12 | 8.45 | 
30 | c1ccc(CCc2nc(-c3ccccc3)oc2Nc2ccc3ccccc3c2)cc1 | -4.65 | 
31 | CCCCOC(OCCCC)C(O)CSc1ccc2ccccc2c1 (stereo not given) | -5.96 | 
32 | COc1cccc([C@H]2Oc3ccc(OC)cc3C(=NOCC[C@@H]3C=C[C@H](OC(C)=O)[C@@H](COC(C)=O)O3)[C@H]2O)c1 | 1.33 | 
33 | CCCCC1=CC2=C(c3ccco3)C(=O)C(C)(OC(=O)c3ccc(OC)cc3)C(=O)C2=CN1Cc1ccc2c(c1)OCO2 (stereo not given) | 2.55 | 
34 | CCN1C(=NCc2cccc(Cl)c2)N[C@@H](CCc2ccccc2)[C@H](C(=O)OC)[C@H]1C | 7.02 | 
35 | COC(=O)[C@@H]1C=C[C@H](C)[C@H](CCOc2ccccc2)O1 | 6.11 | 
36 | COC(=O)C1=C(C)N(Cc2ccco2)C(=O)NC1c1ccco1 (stereo not given) | 7.92 | 
37 | C[C@]12C[C@@](C)(C=C1C=Cc1ccc(F)cc1)C(=O)C[C@H]2c1ccc(F)cc1 | -2.86 | 
38 | C=CC[C@@H]1C=C[C@@H](ON=C2[C@H]3CCn4c(=O)n(-c5ccccc5)c(=O)n4[C@@H]3[C@H](O)[C@@H]3O[C@H]23)[C@@H](CO)O1 | 12.4 | 
39 | C=C[C@@]1(C)CCC=C2C(=O)CCC[C@H]21 | 6.58 | 
40 | COC1=CC2C(=O)C([C@@H]3c4ccccc4C[C@]23C)C1(O)c1cccc(OC)c1 (stereo not given in full) | 8.04 | 

From PubChem BioAssay (NCATS)
